Results from PubChem BioAssay (NCI).
The panel holds about 83,000 compounds, 20% with a hit somewhere; the sample as a whole holds those more often.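 Assay: single dose, 48 h. Readout: percent growth (0 = no net growth; negative = cell death). Active: <10.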 The source made the active and inactive calls.

Test system: MOLT-4 leukemia
Assay: NCI-60 one-dose screen, 48 h (100 = growth as untreated, 0 = no growth, -100 = all killed)
Conditions: 10 µM unless noted
Description: Growth inhibition of the MOLT-4 human tumor cell line is measured as a screen for anti-cancer activity. Cells are grown in 96 well plates and exposed to the test compound for 48 hours. Compounds are tested at a single concentration, which is 10^-5 M for most compounds. The reported endpoint is percent growth (GI% or GIPRCNT), where numbers from 0 - 100% represent growth inhibition, and numbers from -100% - 0 represent cell death. For example, a value of 40 represents 60% growth inhibition. A value of 0 means no net growth occurred over the course of the experiment. A value of -40 indicates 40% of cells at the beginning of the experiment died by the end of the experiment. A value of -100 means all cells are dead at the end of the experiment.
NCI-60 Human Tumor Cell Lines Screen was performed using the standard one-dose NCI protocol, which is described in more detail at https://dtp.cancer.gov/discovery_development/nci-60/default.htm.
Compounds with GIPRCNT values below 10 were considered active. Activity score was based on GIPRCNT using the following formula: […]
Score is 0 for GIPRCNT values of 100 or above, 50 for GIPRCNT values of 0, and 100 for GIPRCNT values of -100.

Question: For `CCC(C)C1CCC(O)CC1` (stereo not given), which growth is on record?
Answer: The growth was 104% (inactive).

Question: Which growth does the source give for `CC(=O)N(CCCCCCN(C(C)=O)C(C)=O)C(C)=O` here?
Answer: The growth was 113% [100 µM] (inactive).

Question: With `COc1cc(C(=O)NC(=S)NCc2ccncc2)cc(OC)c1OC` as the compound, how does the growth read?
Answer: The growth was 86.1% (inactive).

Question: For `C1C[S+]2CC[S+]1CC2`, which growth is on record?
Answer: Its growth is 100% (inactive).

Question: `Clc1ccc(C(SCc2ccccc2)SCc2ccccc2)cc1` was tested. Which growth did it give?
Answer: The growth was 84.9% (inactive).

Question: How did the growth turn out when `CS(=O)(=O)c1ccc(/C=C\C(=O)O)cc1` was run?
Answer: Its growth is 111% (inactive).

Question: With `CCC1CCC(C)NC1` (stereo not given) as the compound, how does the growth read?
Answer: Its growth is 105% (inactive).

Question: Which growth does the source give for `Nc1ncc([N+](=O)[O-])cn1` here?
Answer: Its growth is 105% (inactive).

Question: `Clc1ccc(-c2noc(/C=C\c3ccccc3)n2)cc1` was tested. Which growth did it give?
Answer: Its growth is 98.4% (inactive).

Question: Which growth does the source give for `CC(=O)Oc1c(Cl)cccc1-c1ccccc1` here?
Answer: Its growth is 107% (inactive).

Question: For `Cc1ccc(O)c(N)c1`, which growth is on record?
Answer: The growth was 123% (inactive).

Question: `CC1CN(CCO)CC(C)O1` (stereo not given) was tested. Which growth did it give?
Answer: Its growth is 105% (inactive).

Question: How did the growth turn out when `C/C(Cc1ccccc1)=N\O` was run?
Answer: The growth was 5.17% (active).

Question: For `O=C(NCc1ccco1)Nc1cccc2c(NC(=O)NCc3ccco3)cccc12`, which growth is on record?
Answer: Its growth is 59.1% [100 µM] (inactive).

Question: For `O=S(=O)(O)c1ccc(O)c(C2CCCCC2)c1`, which growth is on record?
Answer: Its growth is 99.9% (inactive).

Question: For `CN(CCCN(C)CCC1CCCCC1)CCC1CCCCC1`, which growth is on record?
Answer: The growth was 20.5% (inactive).

Question: Which growth does the source give for `O=Cc1ccc(F)cc1` here?
Answer: The growth was 110% (inactive).

Question: `Cc1c(Cl)cccc1NC(=S)NC(=O)c1ccccc1` was tested. Which growth did it give?
Answer: Its growth is 83.9% (inactive).

Question: With `COc1ccc2c(ccc[n+]2C)c1` as the compound, how does the growth read?
Answer: The growth was 111% (inactive).

Question: `CC(C)(C)[Si](C)(C)OCC1OC(n2cnc3c(N)ncnc32)CC1OS(C)(=O)=O` (stereo not given) was tested. Which growth did it give?
Answer: Its growth is 105% (inactive).

Question: `Cc1ccc(C)c(CN(C)C)c1O` was tested. Which growth did it give?
Answer: Its growth is 124% (inactive).

Question: With `ClCC(Cl)[C@@H]1CC2C=CC1C2` (stereo not given in full) as the compound, how does the growth read?
Answer: Its growth is 114% (inactive).

Question: `CC1CC(C)S(=O)(=O)C1` (stereo not given) was tested. Which growth did it give?
Answer: The growth was 91.3% (inactive).

Question: For `CCCCCCCCCCCCCCCCCCSC(=N)N`, which growth is on record?
Answer: The growth was 26.2% (inactive).

Question: `c1ccc2c(NCCCN3CCN(CCCNc4c5ccccc5nc5ccccc45)CC3)c3ccccc3nc2c1` was tested. Which growth did it give?
Answer: The growth was -5.28% [100 µM] (active).

Question: `COC1OC(CO)C(OC)C(O)C1O` (stereo not given) was tested. Which growth did it give?
Answer: The growth was 98.6% (inactive).

Question: How did the growth turn out when `CC(C)(C)CC1(C)NC(=O)NC1=O` (stereo not given) was run?
Answer: Its growth is 93.2% (inactive).

Question: How did the growth turn out when `N=C(N)c1nn(C2OC(CO)C(O)C2O)c2nc[nH]c(=O)c12` (stereo not given) was run?
Answer: Its growth is -11.9% (active).

Question: For `COc1cc(N)c2ncccc2c1Cl`, which growth is on record?
Answer: Its growth is 93.3% (inactive).

Question: For `CCN1CCCC(N2c3ccccc3Sc3ccccc32)C1` (stereo not given), which growth is on record?
Answer: The growth was 96.3% (inactive).

Question: How did the growth turn out when `O=C(N/N=C\c1ccc(Cl)cc1Cl)c1ccncc1` was run?
Answer: The growth was 94.5% (inactive).

Question: For `CCCC(OC(C)=O)c1ccc2c(c1)OCO2` (stereo not given), which growth is on record?
Answer: The growth was 107% (inactive).

Question: For `NC(=O)c1cc2c3ccccc3ccn2c1-c1ccccc1`, which growth is on record?
Answer: The growth was 7.02% (active).

Question: `N#Cc1ccc2nc[nH]c2c1` was tested. Which growth did it give?
Answer: The growth was 109% (inactive).

Question: Which growth does the source give for `Cc1ccc(/C=N/NC(N)=S)s1` here?
Answer: Its growth is 99.4% (inactive).

Question: `Cc1ccc(NC(=O)c2ccccc2Cl)cc1` was tested. Which growth did it give?
Answer: Its growth is 87.8% (inactive).

Question: How did the growth turn out when `C#CCSc1nnnn1-c1ccccc1` was run?
Answer: The growth was 87.9% (inactive).

Question: For `COc1cc(-c2ccc(NC(=O)CC(C)=O)c(OC)c2)ccc1NC(=O)CC(C)=O`, which growth is on record?
Answer: The growth was 89.5% (inactive).

Question: `CC(C)C1CCC(C)C(O)C1` (stereo not given) was tested. Which growth did it give?
Answer: The growth was 113% (inactive).

Question: How did the growth turn out when `O=C(OC1CCCC1)c1ccccc1Cl` was run?
Answer: The growth was 110% (inactive).
